Screens from PubChem.
CYP2C9 act – human CYP2C9 activators, primary screen, biochemical, luminescence; recombinant CYP2C9, luciferin-H conversion; active compounds read high; factor 1 = untreated enzyme, 0 = blocked; Cytochrome P450 2C9 (Homo sapiens), P11712; activation factor at 5 µM; 96,000 tested, 1.4% active;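 active = activation factor of 2 or more for CYP2C9 at a 5 µM dose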;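 also: 0 = sulfaphenazole-blocked wells and 1 = vehicle-only wells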
CYP2C19 inh – blockers of cytochrome P450 2C19 activity – biochemical, luminescence, ADME assay, primary screen | P33261 | CYP2C19 Supersomes, luciferin-H EGE luminescence, 30 min | inhibition, % at 5 µM | 96,000 tested, 21% active | AID 778, 2007;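 active = CYP2C19 inhibition above a set limit at 5 µM in the primary screen, cut at about 50% in these data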;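 also: plate controls were negative control wells for no effect and 2.5 mM tranylcypromine positive control for full effect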
Target sequence (P33261 whole entry, looked up): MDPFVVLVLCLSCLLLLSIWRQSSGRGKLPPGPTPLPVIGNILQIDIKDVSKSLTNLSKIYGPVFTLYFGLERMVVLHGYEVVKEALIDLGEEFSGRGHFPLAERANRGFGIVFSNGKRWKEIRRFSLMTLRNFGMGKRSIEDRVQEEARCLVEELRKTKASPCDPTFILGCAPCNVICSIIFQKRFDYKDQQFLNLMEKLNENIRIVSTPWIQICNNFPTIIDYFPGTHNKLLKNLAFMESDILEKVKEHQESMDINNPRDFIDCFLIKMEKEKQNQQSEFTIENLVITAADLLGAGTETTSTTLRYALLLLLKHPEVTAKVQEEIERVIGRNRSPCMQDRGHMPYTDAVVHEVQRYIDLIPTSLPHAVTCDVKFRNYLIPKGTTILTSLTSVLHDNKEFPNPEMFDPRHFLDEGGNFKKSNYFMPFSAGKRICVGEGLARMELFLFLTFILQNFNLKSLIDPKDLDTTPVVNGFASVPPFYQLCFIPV
CYP2C19 activ – human CYP2C19 activators, primary screen, biochemical, luminescence. recombinant CYP2C19, luciferin-H EGE luminescence; active compounds read high; 0 = fully inhibited enzyme, 1 = untreated enzyme. Cytochrome P450 2C19 (Homo sapiens), P33261. 96,000 tested, under 10 active. activation factor at 5 µM. AID 1025, 2008;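 active = activation factor of at least 2 at 5 µM in the primary screen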;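 also: 0 = wells with 2.5 mM tranylcypromine and 1 = vehicle-only wells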
CYP2C9 inh – blockers of cytochrome P450 2C9 activity – biochemical, luminescence, ADME assay, primary screen; P11712; CYP2C9 Supersomes, luciferin-H conversion; inhibition, % at 5 µM; 96,000 tested, 20% active;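 active = blocking of liver enzyme CYP2C9 beyond about 50% at 5 µM, limit read from the data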
The depositor's hits bear a star. Sampled rows, rich in hits. Any-hit rate of the full collection: about 31%.

SMILES | CYP2C9 act | CYP2C19 inh | CYP2C19 activ | CYP2C9 inh
CCCc1cc(=O)[nH]c(SCc2ccccc2)n1 | 0.4 | 47.0 | 0.5 | 61.6*
COc1ccc(N/C(=C(/C(Cl)=C(Cl)Cl)[N+](=O)[O-])n2nnc3ccccc32)cc1OC | 0.7 | 10.4 | 0.9 | 25.8
Cc1cc(O)c(C(C)C)cc1NC(=O)Cn1nc(C)c2ccccc2c1=O | 0.3 | 30.3 | 0.7 | 69.3*
N#Cc1nc(-c2cccs2)oc1N1CCOCC1 | 0.9 | 37.1 | 0.6 | 7.1
CCCn1c2c(c(O)c(C(=O)Nc3ccc(OC)cc3)c1=O)CCCC2 | 0.2 | 6.5 | 0.9 | 79.2*
CCCC(=O)Nc1nc2ccc(OC)cc2s1 | 1.1 | -0.4 | 1 | -5.9
Cc1ccc(-c2nc3cccnc3o2)cc1NC(=O)COc1ccc(C(C)(C)C)cc1 | 0.4 | 32.8 | 0.7 | 55.3*
Cc1nnc(NC(=O)c2ccccc2Br)s1 | 0.4 | 5.4 | 0.9 | 55.2*
COC(=O)c1sccc1NC(=O)c1ccc(OC)c(OC)c1 | 0.8 | 11.3 | 0.9 | 17.0
CCOc1ccc(NC(=O)Cn2nnc(C(=O)NCc3ccccc3OC)c2N)cc1 | 2.1* | 12.2 | 0.9 | -113.1
CCCc1cc(C(=O)Cc2ccc(C(=O)OCC)o2)c(O)cc1O | 0.1 | 93.3* | 0.1 | 91.3*
COc1ccc2c(C)c(C(=O)NCC(C)O)oc2c1OC (stereo unspecified) | 1 | 5.3 | 0.9 | 4.5
COc1ccc(-c2[nH]c(-c3ccc(F)cc3)nc2SCC(=O)NCc2ccco2)cc1OC | 0.5 | 51.1* | 0.5 | 47.5
Cc1nn(C(C)C(=O)NCC2CCCO2)c(=O)c2cc3occc3n12 (stereo unspecified) | 1.1 | 3.3 | 1 | -13.6
O=c1c2cc(-c3ccccc3)sc2ncn1/N=C/c1ccco1 | 0.8 | 7.1 | 0.9 | 17.1
Cc1ccc(S(=O)(=O)Cc2ccc(C(=O)NCCCN3CCN(C)CC3)o2)cc1 | 0.9 | 6.3 | 0.9 | 10.3
COc1ccc(CCN2C(=O)c3[nH]nc(-c4ccccc4O)c3C2c2cccc(O)c2)cc1OC (stereo unspecified) | 0 | 92.8* | 0.1 | 98.1*
COC(=O)c1cc2oc3ccccc3c2n1CC(=O)N1CCCc2ccccc21 | 0.8 | 34.0 | 0.7 | 21.6
CN(C)C(=O)CN(c1ccc(F)c(Cl)c1)S(C)(=O)=O | 0.9 | 14.7 | 0.9 | 14.3
Cc1c2c(nc3c(C(=O)NC4CCCCC4C)cnn13)CCCC2 (stereo unspecified) | 1.2 | 7.8 | 0.9 | -15.1
Cc1cc(NC(=O)COC(=O)[C@H](Cc2c[nH]c3ccccc23)NC(=O)c2ccc(F)cc2)no1 | 0.2 | 29.9 | 0.7 | 75.5*
COC(=O)/C(=C\C(=O)c1ccccc1)Nc1cccc(C(F)(F)F)c1 | 0.5 | 13.3 | 0.9 | 45.9
Cc1nnc(SCC(=O)Nc2cccc(C(F)(F)F)c2)[nH]c1=O | 0.8 | -5.5 | 1.1 | 22.2
CN1CCN(C(c2ccc(F)cc2)c2nnnn2Cc2cccs2)CC1 (stereo unspecified) | 1.1 | 21.2 | 0.8 | -8.2
O=C(NC1CCCCC1)C(c1ccccc1F)N(Cc1ccco1)C(=O)Cn1nnc2ccccc21 (stereo unspecified) | 1.1 | 7.7 | 0.9 | -6.2
SMILES | CYP2C9 act | CYP2C19 inh | CYP2C19 activ | CYP2C9 inh
CC(=O)Oc1ccc(-c2nc(-c3cccnc3)no2)cc1 | 0.1 | 94.6* | 0.1 | 86.2*
C=CCn1c(COc2ccccc2)nnc1SCC(=O)O | 0.9 | 5.3 | 0.9 | 8.7
CC1Cc2nc(SCC(=O)c3ccccc3)n(Cc3ccccc3)c(=O)c2S1 (stereo unspecified) | 0 | 47.1 | 0.5 | 97.3*
O=C(Oc1ccc(-c2cnc3ccccc3n2)cc1)c1ccc(Br)o1 | 0.8 | 58.5* | 0.4 | 20.0
CSc1nc(-c2ccco2)nn1C(=O)c1cccs1 | 0.1 | 38.4 | 0.6 | 88.3*
Cc1ccc(S(=O)(=O)CCC(=O)Nc2nccs2)cc1 | 1 | 22.1 | 0.8 | 0.4
CCSc1nc2sc3c(c2c(=O)n1C1CCCCC1)CCN(C)C3 | 0.6 | 71.4* | 0.3 | 42.8
c1ccc(CNC2=NCCC2)nc1 | 1.1 | -0.6 | 1 | -6.2
COc1ccc(CCNC(=O)CNS(=O)(=O)c2cccs2)cc1OC | 0.6 | 64.3* | 0.4 | 42.1
Cc1cccc(CN2C(=O)CCSc3ccc(Cl)cc32)c1 | 0.7 | 67.1* | 0.3 | 32.0
Cc1ccc(CNC(=O)c2oc3ccc(S(=O)(=O)N4CCC5(CC4)OCCO5)cc3c2C)cc1 | 0.3 | 43.7 | 0.6 | 65.2*
CCOC(=O)c1ccc(NC(=O)COc2ccc(S(=O)(=O)N3CCCC3)cc2)cc1 | 0.7 | 7.0 | 0.9 | 25.2
COC(=O)c1cc(NCc2cccs2)ccc1N1CCOCC1 | 0.4 | 77.1* | 0.2 | 63.7*
Cc1cc(C)c(S(=O)(=O)N(C)CC(=O)N2CCCCC2)c(C)c1 | 2.9* | 44.2 | 0.6 | -185.0
COC(=O)c1c(NS(C)(=O)=O)sc2c1CCCC2 | 0.8 | 5.3 | 0.9 | 16.9
O=C(CN(C1CCCCC1)S(=O)(=O)c1ccc(Cl)cc1)NCc1ccncc1 | 0.2 | 94.4* | 0.1 | 82.5*
CSCCC(CO)NC(=O)OCc1ccccc1 (stereo unspecified) | 1 | 44.1 | 0.6 | 1.4
CCOc1ccc(NC(=O)c2nnn(CC(=O)Nc3ccccc3OCC)c2N)cc1 | 0.8 | 12.8 | 0.9 | 22.3
COc1ccccc1NC(=O)C1C2C=CC(O2)C1C(=O)O (stereo unspecified) | 0.9 | 4.3 | 1 | 7.8
CCOC(=O)c1sc2nc[nH]c(=O)c2c1C | 0.9 | 13.3 | 0.9 | 14.1
CCOn1c(=O)c(-c2cccs2)[n+]([O-])c2ccccc21 | 0.5 | 57.5* | 0.4 | 52.8*
COc1cc(OC)cc(C(=O)Nc2cccc(N3CCCC3)c2)c1 | 0.9 | -0.8 | 1 | 5.8
N#Cc1ccc(CSc2nnc(COc3ccccc3)n2-c2ccccc2)cc1 | 0.3 | 76.3* | 0.2 | 66.7*
COc1ccc(-c2nnn(CC(=O)Nc3sc4c(c3C#N)CCCC4)n2)cc1 | 0.5 | 17.7 | 0.8 | 54.4*
Cc1occc1C(=O)NCc1ccc(C(=O)O)o1 | 1 | -3.3 | 1 | 0.6
SMILES | CYP2C9 act | CYP2C19 inh | CYP2C19 activ | CYP2C9 inh
O=C(NC(NC(=S)Nc1cccc(Cl)c1)C(Cl)(Cl)Cl)OCc1ccccc1 (stereo unspecified) | 0.3 | 60.4* | 0.4 | 65.8*
c1ccc(Nc2cc(-c3ccccc3)nc3ncnn23)cc1 | 0.8 | 45.3 | 0.5 | 19.8
O=C(Nc1nc(-c2cccs2)cs1)c1ccc(Cl)cc1 | 0.7 | -21.0 | 1.2 | 26.6
COc1ccc(OC)c(C(=O)c2ccc(C(=O)N3CCCCC3)cc2)c1 | 0.3 | 13.1 | 0.9 | 72.9*
O=C(CCCCn1c(=O)[nH]c2ccsc2c1=O)NCc1ccc2c(c1)OCO2 | 0.4 | 10.6 | 0.9 | 60.1*
COc1ccc(/C=C2\SC(=O)N(CCNC(=O)C3CC(=O)N(c4ccccc4)C3)C2=O)cc1 (stereo unspecified) | 0.4 | 16.2 | 0.8 | 58.7*
C/C(=N/NS(C)(=O)=O)c1ccc2ccccc2c1 | 0.3 | 26.6 | 0.7 | 73.4*
N/C(=N\OC(=O)CCCCCN1C(=O)c2ccccc2C1=O)c1ccccc1 | 0.7 | 5.6 | 0.9 | 27.3
